# Assay outcomes as filed in PubChem.
# Only some compounds are listed: those with a hit (about 18% of all), similar ones and a draw of the others.
# RORgamma inh – qHTS for inhibitors of ROR gamma transcriptional activity; Nuclear receptor ROR-gamma (Mus musculus), P51450; Drosophila S2 Gal4-RORgamma UAS-luciferase reporter, 20 h; 310,000 compounds, 5.4% hits; Potency, µM (highest dose often 53.6 µM), without a hit: at the highest dose activity change, negative = inhibition, actives largely listed as inhibitors; note: potency is the fitted concentration of half-maximal effect; nearly all actives have a fitted effect of over 60% in size
# Target sequence (P51450 whole entry, looked up, the tested form may be a part): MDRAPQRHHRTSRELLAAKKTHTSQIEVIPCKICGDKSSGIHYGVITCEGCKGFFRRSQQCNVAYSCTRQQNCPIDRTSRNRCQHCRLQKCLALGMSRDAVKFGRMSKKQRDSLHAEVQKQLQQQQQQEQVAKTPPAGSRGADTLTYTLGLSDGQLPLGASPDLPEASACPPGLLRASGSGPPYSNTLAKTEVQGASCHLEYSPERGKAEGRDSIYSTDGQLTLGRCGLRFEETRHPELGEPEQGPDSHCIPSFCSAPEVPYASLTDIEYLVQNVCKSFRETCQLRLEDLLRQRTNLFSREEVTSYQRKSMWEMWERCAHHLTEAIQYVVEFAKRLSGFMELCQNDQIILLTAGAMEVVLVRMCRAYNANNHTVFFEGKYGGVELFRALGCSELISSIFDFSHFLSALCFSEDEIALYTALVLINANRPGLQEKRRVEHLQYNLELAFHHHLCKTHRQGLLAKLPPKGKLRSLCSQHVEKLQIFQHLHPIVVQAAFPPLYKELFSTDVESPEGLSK
#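 Read-out: Photinus luciferase luminescence; inhibitors lower reporter signal. Insect Schneider cells with Gal4-ROR gamma fusion under metallothionein promoter, UAS reporter; 700 uM final copper sulfate induction, 20 hr, ambient temperature.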
# DT40 TDP1 CPT – qHTS for Inhibitors of human tyrosyl-DNA phosphodiesterase 1 (TDP1): qHTS in cells in presence of CPT; chicken DT40 Tdp1-/-;hTDP1 cells + 20 nM CPT, ATP luminescence, 48 h; Potency, µM (doses to about 46.2 µM), for the others: at the highest dose activity change, negative = growth inhibition, hits mostly inhibitors; 420,000 compounds, 12% hits; AID 686979, 2013; note: potency is the fitted concentration of half-maximal effect; nearly all actives have a fitted effect of over 55% in size
#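 Chicken DT40 Tdp1-/- cells complemented with human TDP1, 400 cells/well, exposed to compounds plus 20 nM camptothecin for at least 48 h at 37 C; viability read as ATP content by CellTiter-Glo luminescence.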
# TDP1 cell noCPT – qHTS for Inhibitors of human tyrosyl-DNA phosphodiesterase 1 (TDP1): qHTS in cells in absence of CPT; DT40 Tdp1-/- hTDP1 cells, no CPT, ATP luminescence, 48 h; Potency, µM (doses to about 46.2 µM), without a hit: top-dose activity change, negative = growth inhibition, usual class: inhibitors; 420,000 compounds, 15% hits; note: potency is the fitted concentration of half-maximal effect; nearly all actives have a fitted effect of over 55% in size
#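 Cells were dispensed at 400 per well, compounds added by pin tool, plates incubated ≥48 hr at 37 °C, then CellTiter-Glo added for 30 min at room temperature before luminescence reading. Line: DT40 Tdp1-/- complemented with hTDP1; camptothecin omitted.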
# IL-1B inflam inh – qHTS for Inhibitors of Inflammasome Signaling: IL-1-beta AlphaLISA Primary Screen; THP-1 LPS/ATP IL-1B secretion, AlphaLISA, 16 h; active compounds read low; activity change, % at 57.5 µM; 360,000 compounds, 4.7% hits; in the data active = activity change below about -50%; inconclusive = mostly about -30% to -49%
#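 Secreted IL-1B measured by AlphaLISA bead assay after 16 h compound exposure of THP-1 cells; compounds (final up to 57.5 uM) added 1 h before LPS (250 ng/mL) and ATP (1.25 mM) stimulation; lower signal means less secretion.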
# VP16 counter – VP16 counterscreen qHTS for inhibitors of ROR gamma transcriptional activity. Drosophila S2 Gal4-VP16 UAS-luciferase, luminescence, 20 h. Potency, µM (top dose mostly 53.6 µM), without a hit: at the top dose activity, negative = inhibition, most hits filed as inhibitors. 310,000 compounds, 3.5% hits. AID 2546, 2010;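 note: Gal4-VP16 expression switched on by copper sulfate through the metallothionein promoter; potency is the fitted concentration of half-maximal effect; nearly all actives have a fitted effect of over 50% in size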
# LDHA inh – qHTS assay for inhibitors of human lactate dehydrogenase; purified LDHA, NADH/diaphorase-resazurin fluorescence; active compounds read low; activity change, % (values are at about 110 or 230 µM); 480,000 compounds, 0.15% hits; AID 1347041, 2019; in the data active = activity change below about -30%; inconclusive = mostly about -25% to -30%;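 note: plate controls were DMSO wells for no effect and wells without enzyme for full effect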
#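 LDH5 2 nM; NADH 0.06 mM, pyruvate 0.2 mM; 200 mM Tris pH 7.4, EDTA, Tween-20; 5 min RT. Detection: diaphorase 0.133 mg/mL + resazurin 37 µM, fluorescence ex540/em590 at 0 and 20 min; normalized to enzyme-free and DMSO wells.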
# * marks the source's active call; other numbers are inactive results; ? = inconclusive; nt = no result given; [ ] = remark or other dose. Unless noted, calls come from the whole dose curve; as a rule, active = well fitted curve in the direction sought with a large enough effect; inconclusive = small, poorly fitted or top-dose-only effect, or another doubt; inactive = no such curve, though single readings can be large; an effect the other way counts as inactive or inconclusive. Unless noted, % is set by controls: 0 for no effect and ±100 for the full control effect.
SMILES,RORgamma inh,DT40 TDP1 CPT,TDP1 cell noCPT,IL-1B inflam inh,VP16 counter,LDHA inh
O=C(CC(=O)c1c(F)cccc1Cl)c1ccccc1O,20µM*,?,12µM*,7,11µM*,-9
CNC(=O)NC(=O)CCN(Cc1ccc(C#N)cc1)C(C)C,nt,nt,nt,nt,nt,-14
CCCN(CC(=O)Nc1ccc(C)cc1Br)CC(=O)Nc1ccc(F)c(F)c1F,-102%,?,18µM*,-29,?,7
COc1ccc(CN2CCN(CC(=O)Nc3ccccc3C(=O)NC3CCCC3)CC2)cc1,nt,nt,nt,nt,nt,-3
N#Cc1cnn2c(C(F)(F)F)cc(-c3ccco3)nc12,nt,nt,nt,nt,nt,-2
Cn1c(Cn2c3ccccc3c3ccccc32)n[nH]c1=S,3.5µM*,-4%,?,4,13µM*,0
COc1cc(O)c(CCC(=O)c2cc(OC)c(OC)c(OC)c2)c(OC)c1,20%,21µM*,15µM*,9,-16%,3
CC(C)Oc1ccc(/C=C(/C#N)c2nc3ccccc3[nH]2)cc1Br,nt,nt,nt,nt,nt,4
C=CCOc1c(/C=N\NC(N)=O)cccc1OC,5%,16%,-9%,-4,-2%,-7
CCCCn1c(N)c(N(C(=O)c2cc(CCC)c(C)s2)C2CCCC2)c(=O)[nH]c1=O,nt,nt,nt,nt,nt,11
CC(CC(=O)Nc1cccc(Br)c1)n1ccnc1 (stereo not drawn),nt,nt,nt,nt,nt,1
CC(C)(C)C1CCc2nc(SCC(N)=O)c(C#N)c(C(F)(F)F)c2C1 (stereo not drawn),nt,nt,nt,nt,nt,-1
CCC(=O)Nc1ccccc1-c1nc2ccccc2n(CC(=O)Nc2ccccc2)c1=O,nt,nt,nt,nt,nt,-18
Cc1cccc(/C=C(/C(=O)N2CCCCCC2)c2cccs2)c1,nt,nt,nt,nt,nt,6
COc1cccc(C2CC(c3ccccc3Cl)n3nc(N)nc3N2)c1 (stereo not drawn),0%,?,-20%,-5,-2%,12
COCCNC(=O)NC(=O)COC(=O)c1cccc2c(=O)c(C)c(-c3ccccc3)oc12,nt,nt,nt,nt,nt,7
O=C(NCc1ccco1)C1CCN(C(=O)c2cc3sccc3n2Cc2ccc(Cl)cc2)CC1,?,18µM*,?,-87*,?,1
CN(C)c1ccc(Nc2nc3ccccc3n3nnnc23)cc1,nt,?,23µM*,nt,nt,9
CCOC(=O)C1C(=O)C=C(/C=C/c2ccc(N(C)C)cc2)CC1c1ccccc1 (stereo not drawn),?,12µM*,?,8,8%,2
COc1cc(C2CC(=O)Oc3n[nH]c(-c4ccccc4)c32)cc(OC)c1OC (stereo not drawn),nt,nt,nt,nt,nt,-1
C=CCc1cccc(/C=N/NC(=O)C(=O)Nc2ccc(C)cc2)c1O,2.2µM*,3.7µM*,5.2µM*,31,11µM*,-5
CCOC(=O)C1(CCCc2ccccc2)CCN(Cc2cn(CC)nc2C)CC1,22%,?,?,-77*,-20%,-15
O=C(NCN1CCc2ccccc2C1)c1ccccc1,0%,-19%,11%,13,3%,-3
Cc1ccc(CN(Cc2cc3cccc(C)c3[nH]c2=O)C(=S)NCCCN(C)C)cc1,-1%,?,?,-77*,5%,-4
O=C(NCC(c1ccco1)N1CCc2ccccc21)c1ccc([N+](=O)[O-])cc1 (stereo not drawn),nt,-13%,-22%,-4,nt,-13
SMILES,RORgamma inh,DT40 TDP1 CPT,TDP1 cell noCPT,IL-1B inflam inh,VP16 counter,LDHA inh
CS(=O)(=O)c1ccc(Nc2nc(C(N)Cc3ccc(F)cc3)cs2)cc1 (stereo not drawn),nt,16µM*,21µM*,-28,nt,-7
COc1cccc(C2CC(c3ccccc3Cl)n3ncnc3N2)c1 (stereo not drawn),0%,-22%,?,-13,4%,-8
Cc1ccc(NC(=O)Nc2c(N3CCCC3)c3ccccc3oc2=O)cc1F,nt,nt,nt,nt,nt,2
CCOC(=O)c1[nH]c2ccc(OCC)cc2c1NC(=O)CN1CCN(c2ccccn2)CC1,?,?,16µM*,-12,-22%,2
O=C(NN=C1CCN(Cc2ccccc2)CC1)c1ccccc1O,10µM*,6%,-8%,26,?,-1
CCOC(=O)c1ccc(-n2c(CN3CCC(O)CC3)nc3ccc([N+](=O)[O-])cc3c2=O)cc1,24%,21µM*,?,0,5%,-1
COc1cc(OC)c(OC)cc1CN1CCCC(c2[nH]ncc2-c2cccc(C(F)(F)F)c2)C1 (stereo not drawn),nt,?,23µM*,nt,nt,nt
O=C(CC(O)(c1ccccc1)c1ccccc1)Nc1ccccn1,nt,15µM*,?,21,nt,-10
COCCNC(=S)NCCc1ccc(Cl)cc1Cl,6.3µM*,-17%,-5%,7,-26%,-3
CC(C)Cc1ccc(C(C)C(=O)Nc2cccnc2)cc1 (stereo not drawn),30%[1.91 µM],2.3µM*,3.7µM*,46,?,1
O=C1NC(=O)C(CC(=O)N(c2ccccc2)C2(C(=O)NC3CCCC3)CCCCC2)N1 (stereo not drawn),-2%,-28%,-14%,-5,0%,-3
COc1ccc(N2CCN(S(=O)(=O)c3ccc(F)c(C(=O)Nc4ccccc4Cl)c3)CC2)cc1,nt,7.3µM*,8.2µM*,nt,nt,-3
COc1ccc(NC(=O)/C(C#N)=C/c2cc(C)n(-c3ccc(N4CCOCC4)c([N+](=O)[O-])c3)c2C)cc1,41%,3.7µM*,2.3µM*,-13,8%,-7
Cc1cc(=O)oc2cc(OCC(=O)N3CC(C)OC(C)C3)ccc12 (stereo not drawn),-2%,-7%,-23%,6,-10%,-4
O=C(CCN1C(=O)/C(=C\C=C\c2ccccc2)SC1=S)Nc1ccc(C(=O)O)cc1,?,-3%,4%,-55*,?,4
COc1ccc(/C=C/C(=O)O)cc1Br,nt,nt,nt,nt,nt,0
COc1ccc(CC(=O)n2[nH]c(=O)cc(C)c2=O)cc1OC,11µM*,?,18µM*,nt,?,-2
COc1cccc(CNCCCSc2nnnn2C)c1OC,nt,-15%,-10%,nt,nt,-1
O=C(NCc1ccccc1)c1cccn1-c1nnc(N2CCCCC2)s1,nt,?,?,nt,nt,-13
Cc1ccc(-n2nnnc2SC(C)C(=O)NCC(=O)Nc2ccc(F)c(F)c2F)c(C)c1 (stereo not drawn),129%,18µM*,15µM*,?,-11%,-1
CCCC(=O)Nc1cc(OC)c(NC(=S)Nc2ccc(CC)cc2)cc1OC,nt,1%,16µM*,-9,nt,16
CC1CCN(C(=O)c2ccc(CSc3nc4ccncc4n3Cc3ccc(F)cc3)cc2)CC1,36%,23µM*,?,-7,-9%,-3
